From PubChem
Sampled rows, rich in hits. Any-hit rate of the full collection: about 3%.
PAFAH1B2 FP inh = PAFAH1B2 enzyme inhibitors, primary screen, biochemical, fluorescence polarization, human | AID 492953, 2010 | hit rate 1.2% among 340,000 | inhibition, % at 3.39 µM | Platelet-activating factor acetylhydrolase IB subunit alpha2 (Homo sapiens), P68402 | recombinant PAFAH1B2, FP-rhodamine activity probe;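 active = inhibition above the mean of all tested compounds plus 3 SD, cut at about 24% in these data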
PAFAH1B3 FP inh = PAFAH1B3 enzyme inhibitors, primary screen, biochemical, fluorescence polarization, human; Platelet-activating factor acetylhydrolase IB subunit alpha1 (Homo sapiens), Q15102; recombinant PAFAH1B3, FP-rhodamine probe; inhibition, % at 3.39 µM; hit rate 0.28% among 340,000; AID 492972, 2010;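 active = inhibition above the screen-wide average of all tested compounds plus 3 SD, cut at about 25% in these data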
Target sequence (Q15102 whole entry, looked up): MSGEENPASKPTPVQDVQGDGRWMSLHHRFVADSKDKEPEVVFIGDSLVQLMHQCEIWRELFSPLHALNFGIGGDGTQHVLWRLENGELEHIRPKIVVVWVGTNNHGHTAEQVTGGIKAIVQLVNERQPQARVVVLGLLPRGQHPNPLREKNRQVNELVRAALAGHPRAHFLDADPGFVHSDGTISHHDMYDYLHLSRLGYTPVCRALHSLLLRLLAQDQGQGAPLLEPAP
DAGLB inhibitor = DAGLB lipase inhibitors, primary screen, biochemical, fluorescence, HTS; Diacylglycerol lipase-beta (Homo sapiens), Q8NCG7; HEK293T DAGLB membrane lysate, EnzChek fluorogenic substrate; inhibition, % at 5.17 µM; hit rate 0.059% among 340,000; in the data active = inhibition above about 34%
PAFAH2 FP inh = PAFAH2 enzyme inhibitors, primary screen, biochemical, fluorescence polarization, human. AID 492956, 2010. inhibition, % at 3.39 µM. Platelet-activating factor acetylhydrolase 2, cytoplasmic (Homo sapiens), Q99487. hit rate 0.99% among 340,000. recombinant PAFAH2, FP-rhodamine activity probe;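 active = inhibition above the mean over all tested compounds plus 3 SD, cut at about 30% in these data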;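 also: inhibitors block probe labeling of enzyme so polarization drops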
ATG4B inhibitor = ATG4B protease inhibitors, primary screen, biochemical, fluorescence, uHTS; Cysteine protease ATG4B (Homo sapiens), Q9Y4P1; ATG4B cleavage of LC3-PLA2, NBD-HPC fluorescence, 1 h; inhibition, % at 8.33 µM; hit rate 0.51% among 340,000; AID 504462, 2011; in the data active = inhibition above about 40%
Target sequence (Q9Y4P1 whole entry, looked up): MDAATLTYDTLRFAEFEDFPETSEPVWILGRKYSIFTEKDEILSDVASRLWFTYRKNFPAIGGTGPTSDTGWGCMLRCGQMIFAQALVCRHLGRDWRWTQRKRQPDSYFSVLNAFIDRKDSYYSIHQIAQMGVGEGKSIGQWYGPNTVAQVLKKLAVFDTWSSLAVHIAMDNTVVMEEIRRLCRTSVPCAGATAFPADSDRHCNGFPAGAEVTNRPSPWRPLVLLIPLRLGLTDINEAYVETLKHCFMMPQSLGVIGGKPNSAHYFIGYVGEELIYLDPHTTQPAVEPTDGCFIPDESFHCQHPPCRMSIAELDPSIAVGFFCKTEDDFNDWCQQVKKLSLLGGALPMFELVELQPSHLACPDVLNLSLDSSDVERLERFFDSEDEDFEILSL
pPAFAH FP inh = pPAFAH enzyme inhibitors, primary screen, biochemical, fluorescence polarization, human | inhibition, % at 3.39 µM | recombinant pPAFAH, FP-rhodamine probe fluorescence polarization | hit rate 1.5% among 330,000;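 active = inhibition above the mean inhibition across the screen plus 3 SD, cut at about 25% in these data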;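 also: inhibitors block binding of the rhodamine activity-based probe so polarization drops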
Hits are given with their value; n = inactive; x = no result given.

SMILES	PAFAH1B2 FP inh	PAFAH1B3 FP inh	DAGLB inhibitor	PAFAH2 FP inh	ATG4B inhibitor	pPAFAH FP inh
CCC(=O)OCC(=O)Nc1cc([N+](=O)[O-])ccc1OC	n	n	n	n	n	n
Cc1nc2ccccc2c(=O)n1-c1ccc(NS(=O)(=O)c2ccc(F)cc2)cc1	n	n	n	n	n	n
Cc1ccc(-n2ncc3c(=O)n(CC(=O)N4CCN(c5ccccc5)CC4)cnc32)cc1C	n	n	n	n	n	n
CCCCNC(=O)C(c1ccc(OCC(=O)OC)c(C(=O)OC)c1)N(CCOC)C(=O)CCCCCN1C(=O)NC(c2ccc(-c3ccccc3)cc2)C(C(=O)OCc2ccccc2)=C1C (stereo not drawn)	x	x	x	x	x	49
COc1ccc(CCNC(=O)CC(C)S(=O)(=O)c2ccc3c(c2)NC(=O)CO3)cc1OC (stereo not drawn)	n	n	n	n	n	n
CN1CCN(c2nc(-c3cccs3)cs2)CC1	n	n	n	n	n	n
O=C(NCCS(=O)(=O)c1ccc(Br)cc1)c1ccc(Cl)cc1	28	n	n	n	n	n
O=C(Nc1ccccc1C(=O)O)c1cc(S(=O)(=O)Nc2cccc(F)c2)ccc1Cl	n	n	n	n	n	31
CN(C)c1ccc(/C=C2\SC(N3CCCCC3)=NC2=O)cc1	n	n	n	n	n	28
CC1CC(C)CN(C(=O)c2cccc3c2-c2ccccc2C3=O)C1 (stereo not drawn)	28	n	n	n	n	n
O=C(COC(=O)C1CC2C=CC1C2)Nc1ccccc1F (stereo not drawn)	n	n	n	34	n	n
CC(C)C[C@@H](CNCC(=O)[C@H](C)NC(=O)c1[nH]cnc1C(=O)N[C@H](CN)CC(C)C)NC(=O)c1nc[nH]c1C(=O)N[C@@H](C)C(=O)O	n	n	n	n	n	x
O=C(NN1C(=O)c2cc(Br)ccc2NC1c1cc(Br)cc(Br)c1O)c1ccncc1 (stereo not drawn)	n	n	n	n	n	30
COc1cccc([C@@H]2CC=C(C(=O)O)[C@H](c3ccc(F)cc3)N2S(=O)(=O)c2ccc(C)cc2)c1	26	n	n	n	n	n
CC(=O)Nc1ccc(C(=O)OCc2ccc(Br)cc2)cc1	26	n	n	34	n	n
CCOC(=O)c1c(N)sc(N)c1C(=O)OCC	n	n	n	n	n	n
CCOC(=O)CN1C(=O)S/C(=C/c2ccco2)C1=O	n	n	n	n	n	n
CCOC(=O)C1CCN(c2cc3c(cc2NC(=O)c2ccccc2OCC)n(C)c(=O)n3C)CC1	n	n	n	n	n	31
COc1ccc(S(=O)(=O)N2CCOCC2)cc1C(=O)N(C)CCOc1ccc(Cl)cc1	n	n	n	n	n	n
COc1ccc(OC)c(/C=C2\SC(N3CCCC(C)C3)=NC2=O)c1 (stereo not drawn)	n	n	n	n	n	27
CC1(OC(=O)C2CCCC2)C(=O)C=C2C=C(c3ccsc3)N(Cc3ccco3)C=C2C1=O (stereo not drawn)	n	n	n	n	n	31
CC(=O)Nc1ccc(NC(=O)COC(=O)c2ccc(C)s2)cc1	n	n	n	n	n	n
O=C(O)CSc1cc(NS(=O)(=O)c2ccc(Cl)cc2)c2ccccc2c1O	51	52	n	36	n	n
CNC(=O)c1ccc(Nc2nnc(-c3ccc(C)c(S(N)(=O)=O)c3)c3ccccc23)cc1	n	n	n	n	n	n
O=c1[nH][nH]c2cc([N+](=O)[O-])ccc12	n	n	n	n	n	x
SMILES	PAFAH1B2 FP inh	PAFAH1B3 FP inh	DAGLB inhibitor	PAFAH2 FP inh	ATG4B inhibitor	pPAFAH FP inh
CCOC(=O)COc1ccc2c(c1)c(C(C)=O)c(C)n2-c1ccccc1	n	n	n	n	n	x
Cc1ccc(S(=O)(=O)Oc2ccc(/C=N/NC(=O)c3nn(C)cc3[N+](=O)[O-])cc2)cc1	28	n	n	n	n	n
COc1cccc(NC(=O)NC(C)C2CC3CCC2C3)c1 (stereo not drawn)	n	n	n	n	n	n
COc1ccc(OCc2cccc(C(=O)O)c2)cc1	25.1	n	n	n	n	n
O=C(O)c1ccc(-n2nnnc2SCc2ccccc2Br)cc1	27	n	n	n	n	n
CCOc1ccc(S(=O)(=O)Nc2ccc(C(=O)NCC3(N4CCCCC4)CCCCC3)cc2)cc1	n	n	n	n	n	n
CC(C)CCN(CCC(C)C)C(CO)(CO)CO	n	n	n	n	n	n
Cc1ccc(NCC(=O)N/N=C\C(Br)=C\c2ccccc2)cc1	n	n	n	n	n	27.5
Cc1ccc(NC(=O)CCSCCC(=O)Nc2ccc(C)c(C)c2)cc1C	28.6	n	n	n	n	n
O=C(CNC(=O)c1ccc(Br)o1)NNC(=O)c1ccccc1O	n	n	n	n	n	n
O=C(COc1cc(O)c2c(=O)cc(-c3ccccc3)oc2c1)c1cccc([N+](=O)[O-])c1	25	n	n	n	n	n
Cc1ccc(OCCC(=O)OCC(=O)N2CCN(S(=O)(=O)c3ccc(Cl)cc3)CC2)cc1	28	n	n	n	n	n
CCN(CC)S(=O)(=O)c1cccc(N=Nc2sc(N)nc2C)c1	n	n	n	n	n	25.6
Cc1ccc(S(=O)(=O)Cc2nnnn2-c2ccccc2)cc1	n	n	n	n	n	n
O=C(O)c1ccccc1C(=O)Nc1cc(C(F)(F)F)ccc1N1CCCC1	n	n	n	n	n	30.1
COc1ccccc1NC(=O)c1cc(S(=O)(=O)N2CCC3(CC2)OCCO3)ccc1F	n	n	n	n	n	n
O=C(Nc1ccc2c(c1)CCC2)Nc1ccc2c(c1)OCO2	n	n	n	n	n	25.4
CC1CC(NC(=O)C2(C)CC2(Cl)Cl)CC(C)(C)C1 (stereo not drawn)	26.0	n	n	n	n	n
O=C(O)c1sccc1SCc1ccc(Cl)cc1Cl	30.1	n	n	n	n	n
Cc1ccc(NC(=O)COC(=O)c2ccc([N+](=O)[O-])s2)c(C)c1	n	28	n	39	n	n
CC(C)c1ccc(OCC(=O)NC(C)c2ccccc2)cc1 (stereo not drawn)	29	n	n	n	n	n
Cc1nc(NC(=O)c2ccccc2)sc1C1(C)CC(c2c(Cl)cccc2Cl)=NO1 (stereo not drawn)	n	n	n	n	n	x
CCCCN1C(=O)C(CC(=O)NCCc2ccccn2)CC(C(=O)N(C(C)C)C(C)C)=C1C (stereo not drawn)	x	x	n	x	x	x
Cc1ccc(NC(=O)CC(=O)Nc2ccc(C)c(C)c2)cc1C	n	n	n	n	n	n
Cc1cc(OCC(=O)OCC(=O)N2c3ccccc3NC(=O)C2(C)C)ccc1Cl	n	n	n	n	n	n
